# Test results taken from PubChem BioAssay AID624483 (NMMLSC, 2012).
# Out of some 360,000 compounds screened, about 11,000 (3.1%) were called active. About 2% were inconclusive and are not listed. Many of the other results were omitted from the sample, so actives are more common in it than they were. Unmarked numbers belong to inactive results. Cut-off read from the data, not from the text of the source: active = fluorescence intensity above about 16000; inconclusive = no clear call, values can overlap the other calls; inactive = below that.
# Test: compound fluorescence in toxin protease inhibitor counterscreen, primary screen, artefact control for toxin protease inhibitor project, biochemical, multiplex microsphere, HTS (AID 624483)
# Details: compound autofluorescence counterscreen, microsphere flow cytometry; stronger effect = higher value
row,SMILES,fluorescence intensity
1,O=S1(=O)C[C@@H](N2CCN(CCO)CC2)[C@H](COCc2ccccc2)N1,4260
2,COc1ccc(CCNC(=O)Nc2ccc3c(c2)c(=O)n(C)n3C)cc1OC,3460
3,CCOn1c(SC(C)C)nc2ccccc2c1=O,10100
4,O=C(CNC(=O)c1ccccc1)NCC(=O)OCc1ccc(Cl)cc1,22400 (active)
5,O=C(Cc1ccc(-n2c(=O)c3sccc3n(Cc3ccc(F)cc3)c2=O)cc1)NCc1ccco1,5860
6,Cc1noc(C)c1C(=O)OCC(=O)N1CCN(S(=O)(=O)c2ccc3ccccc3c2)CC1,4540
7,COc1ccc(C)cc1NC(=O)c1ccc(-c2ccc(C(C)=O)cc2)o1,3980
8,Cc1ccc(S(=O)(=O)N2CCC(=O)N([C@H](COCc3ccccc3)C(C)C)CC2)cc1,5310
9,COc1ccc(C(C(=O)NC2CCCC2)N(CCCO)C(=O)Cn2nnc(-c3ccc(C)o3)n2)cc1 (centres undefined),5780
10,CCCCN1CC(N2CCN(Cc3cccc(C)c3)CC2)CS1(=O)=O (centres undefined),6580
11,COc1ccc2c(c1OC)C(=O)OC2Nc1nc(-c2ccccc2)cs1 (centres undefined),2960
12,CS(=O)(=O)N(CC(=O)N1CCc2ccccc2C1)c1ccc(Br)cc1,4000
13,N#Cc1ccccc1S(=O)(=O)N1CCN(Cc2c(O)ccc3ccccc23)CC1,2850
14,OC(c1ccccc1)C(CN1CCOCC1)c1ccccc1 (centres undefined),4580
15,COC(=O)Cc1nc2c(N)nc(N)nc2[nH]c1=O,4130
16,CCCCOC(=O)Nc1nnc(CC(=O)NCc2ccccc2)s1,3980
17,CC(C)N(C(=O)CSc1nc(COc2ccccc2)nc2ccccc12)C(C)C,3830
18,O=C(CNC(=O)COc1ccccc1)NCCc1ccccn1,3410
19,Oc1ccc(Cl)cc1/C=N/c1nc2ccccc2[nH]1,22500 (active)
20,C#CCNC(=O)C[C@@H]1C[C@@]2(C(=O)OCC)CCCC=C2N(Cc2ccco2)C1=O,4250
21,O=C1C(C=NCC2CCCO2)=C(O)c2ccccc21 (centres undefined),21000 (active)
22,C[C@H]1COc2cc(N3CCSCC3)ccc2S(=O)(=O)N1,5560
23,CCCCCOC(=O)C1=C(C)Nc2nnnn2C1c1ccc(OC)c(OC)c1OC (centres undefined),21200 (active)
24,CC1(C2CC2)NC(=O)N(CC(=O)N2CCN(c3ccccc3F)CC2)C1=O (centres undefined),2860

row,SMILES,fluorescence intensity
1,COc1ccc2c(c1)C(C)=CC(C)(C)N2C(=O)Nc1ccccc1,2880
2,Cc1ccc(C(=O)N(CN2CCCC2=O)c2ccc(F)cc2)cc1,24000 (active)
3,CCCOc1ccc(F)cc1-c1cc(C(=O)Nc2ccc(F)c(Cl)c2)[nH]n1,3800
4,Cn1c(=O)cc(OCCCC(=O)N2CCN(Cc3ccc4c(c3)OCO4)CC2)c2ccccc21,9010
5,Cc1ccc(-c2nc(C)sc2CC(=O)OCC(=O)Nc2c(F)cccc2F)cc1,2600
6,COc1ccc(-c2cc(=O)oc3cc(OC(C)C(=O)NCC4CCC(C(=O)O)CC4)ccc23)cc1 (centres undefined),6030
7,CCC(C(=O)N1CCN(S(=O)(=O)c2sc(C(=O)O)c(C)c2C(=O)O)CC1)c1ccccc1 (centres undefined),9090
8,COc1ccc(OC)c(CNC(=O)C2CCCN(c3nc4ccccc4o3)C2)c1 (centres undefined),15800
9,Cc1ccc(S(=O)(=O)NCC(=O)N(CC(=O)NC2CCCCC2)Cc2ccco2)cc1,3490
10,C=CCN1C2CCCC1CC(NC(=S)Nc1cccc(OC)c1)C2 (centres undefined),4340
11,O=C(NCc1ccccn1)[C@@H]1CCCN1C(=O)[C@@H]1CCCN1C(=O)c1ccccc1,5750
12,Cc1ccc(N(Cc2ccc(C(=O)Nc3ccccc3C(=O)NCc3ccco3)cc2)S(C)(=O)=O)cc1C,25100 (active)
13,COCc1cc(C)nc(SCC(=O)Nc2cccc(C)c2)c1C#N,4220
14,O=C1c2ccccc2C(c2nc3ccccc3[nH]2)N1c1ccccc1 (centres undefined),6040
15,O=S(=O)(NCc1cccnc1)c1ccc(Br)s1,23300 (active)
16,Cc1c(Br)cc(C(=O)N2CCCCCC2)c(C)c1C,4200
17,C/C(=N/OC(=O)c1c(-c2c(F)cccc2Cl)noc1C)c1cnccn1,3970
18,Cc1ccccc1N1CCN(S(=O)(=O)c2ccc3ccccc3c2)CC1,4580
19,Cc1cccc(C)c1-n1nnnc1C(CCc1ccccc1)N1CCN(C/C=C/c2ccccc2)CC1 (centres undefined),5940
20,CCc1nc2ccc(C(=O)NC3CCN(Cc4ccccc4)CC3)cn2c1N(CC)CCOC,3640
21,COc1c(O)ccc2c1CN1CCc3cc4c(cc3C1C2)OCO4 (centres undefined),4960
22,CN(CCO)C(=O)c1nc[nH]c1C(=O)N(C)Cc1ccccc1,6070
23,CCOc1nc(-c2ccc(OC)cc2)ccc1-c1noc(-c2cc(OC)c(OC)c(OC)c2)n1,20200 (active)
24,CCn1c(SCC(=O)NNC(=O)c2ccc(OC)cc2)nnc1C(C)C,6340

row,SMILES,fluorescence intensity
1,COc1ccc(CC(N)c2csc(NC(=O)NC(c3ccccc3)c3ccccc3)n2)cc1 (centres undefined),3610
2,C[C@H](NC(=O)OC(C)(C)C)c1nnc(SCC(=O)Nc2ccc(Br)cc2)o1,16800 (active)
3,CCN(CC)C(=O)CSC1c2ccccc2C(=O)N1c1ccccc1 (centres undefined),23100 (active)
4,CN(C)CCNC(=O)c1ccc(-c2cn3c(-c4ccc(Oc5ccccc5)cc4)cnc3cn2)cc1,4030
5,Cc1ccc(-c2csc3nnc(SCC(=O)NCc4ccco4)n23)cc1,16800 (active)
6,CNc1cnc(-c2cc(OC)c(OC)c(OC)c2)cn1,3800
7,O=C(c1ccccc1)c1cc(-c2ccccn2)c(N2CCOCC2)s1,25300 (active)
8,CC(C)c1ccc(NC(=O)NC2CCCCC2)cc1,10400
9,Nc1c(-c2ccccc2)nnn1Cc1ccccc1,5560
10,COC(=O)[C@@]1(Cc2ccc(F)cc2)[C@H]2c3cc(C(=O)N4CCCC4)n(Cc4ccc(OC(F)(F)F)cc4)c3C[C@H]2CN1C(=O)c1ccccc1,4360
11,CCCC(C)C(=O)NCc1ccncc1 (centres undefined),2180
12,O=C(COC(=O)/C=C/c1ccc(OC(F)F)cc1)NC1CCCCC1,5950
13,O=C(CN1CCN(Cc2ccccc2)CC1)NC(c1ccccc1)c1ccccc1,4580
14,Fc1ccc2nc(-c3ccccc3)nc(SCc3nnc(-c4ccccc4)o3)c2c1,4280
15,CC1(C(=O)NS(=O)(=O)c2ccccc2)CCN1C(=O)Cc1ccc(-c2ccccc2)cc1 (centres undefined),3470
16,O=C(NCc1ccccc1Cl)C1CCN(S(=O)(=O)c2cccc3nonc23)CC1,3550
17,COc1cccc(NC(=O)C2(C)CCN2C(=O)CCC2CCCC2)c1 (centres undefined),2920
18,Nc1[nH]c(C(=O)c2ccccc2)c(-c2ccc(Br)cc2)c1C(=O)NC1CC1,4400
19,CCOC(=O)C1Nc2ccc(C(F)(F)F)cc2C2C=CCC12 (centres undefined),2760
20,OCCNc1nc(Nc2ccc(Cl)c(Cl)c2)nc2ccccc12,3890
21,CCOC(=O)N/N=C1\CC(C)S(=O)(=O)c2ccc(Cl)cc21 (centres undefined),3940
22,Cc1ccc(S(=O)(=O)NC2CCCCCC2)cc1,3430
23,CCc1nc2ccc(C(=O)N(C)Cc3ccco3)cn2c1N(C)C(=O)Cc1ccccc1,3670
24,C=C(C)Cn1c(N2CCCC2)nc2c1c(=O)[nH]c(=O)n2C,5030

row,SMILES,fluorescence intensity
1,CCOC(=O)Cc1csc(SCC(=O)NC(C)C23CC4CC(CC(C4)C2)C3)n1 (centres undefined),9570
2,Cc1ccc(S(=O)(=O)N2CCC(C(=O)OCC(=O)N3CC(=O)Nc4ccccc43)CC2)cc1,23100 (active)
3,OCc1nc(CO)n(Cc2ccccc2)n1,20000 (active)
4,Cc1ccc(-n2nc(N)c3c(=O)oc(N(C)C)nc32)cc1,23400 (active)
5,Cc1ccc(Oc2ccc3c(c2)C(=O)N(c2cccc4cccnc24)C3=O)cc1,21000 (active)
6,O=C(COC(=O)c1ccc[nH]c1=O)Nc1ccc2c(c1)OC(F)(F)O2,5560
7,O=S(=O)(NCc1cccnc1)c1ccc(Cl)nc1,2520
8,S=C(NCCCc1cnc[nH]1)NCCCN(Cc1ccc(Cl)c(Cl)c1)c1ccc(Br)cn1,3910
9,Cc1nn(-c2ccccc2)c(C)c1NC(=O)CCl,2020
10,CCOC(=O)CN(C(=O)CN1CCOCC1)c1ccc(Br)cc1,16500 (active)
11,Cc1ccc(-c2nc3c(Cl)cc(C(F)(F)F)cn3c2Cc2cccc(Cl)c2)cc1,5350
12,CCOCCCNS(=O)(=O)Cc1ccccc1,18800 (active)
13,CCCNC(=O)C1(C)CCCN(Cc2c(C)nn(-c3ccccc3)c2C)C1 (centres undefined),3870
14,COc1ccc(OC(C)C(=O)Nc2cccnc2)cc1 (centres undefined),23000 (active)
15,Cc1ccnc(NC(=O)c2ccoc2C)c1,2220
16,Cc1ccc2c(c1)N(CC(=O)N1CCCC(C)C1)C(=O)CO2 (centres undefined),6170
17,CSc1ccc(CCNC(=O)CS(=O)(=O)Cc2nc(-c3ccccc3F)oc2C)cc1,5680
18,NC(=O)C1CCN(CC(O)CSc2ccc(F)cc2)CC1 (centres undefined),3520
19,O=C(Nc1cccc2cccnc12)c1ccc2sc([C@H]3C[C@H](O)[C@@H](CO)O3)nc2c1,3070
20,O=S(=O)(NC1CCCCC1)c1ccc(F)c2ccccc12,17400 (active)
21,COc1ccc(-c2csc(Nc3cccc(C)n3)n2)cc1OC,3770
22,O=c1[nH][nH]c2c1[C@H](c1ccc(Cl)cc1)O[C@H](CCc1ccccc1)C2,5920
